{
  "source": "PubChem BioAssay (EPA / NIEHS)",
  "key": {"[1]": {"biological_target": "Androgen receptor (Homo sapiens) (UniProt P10275)", "sequence (P10275 whole entry, looked up, the tested form may be a part)": "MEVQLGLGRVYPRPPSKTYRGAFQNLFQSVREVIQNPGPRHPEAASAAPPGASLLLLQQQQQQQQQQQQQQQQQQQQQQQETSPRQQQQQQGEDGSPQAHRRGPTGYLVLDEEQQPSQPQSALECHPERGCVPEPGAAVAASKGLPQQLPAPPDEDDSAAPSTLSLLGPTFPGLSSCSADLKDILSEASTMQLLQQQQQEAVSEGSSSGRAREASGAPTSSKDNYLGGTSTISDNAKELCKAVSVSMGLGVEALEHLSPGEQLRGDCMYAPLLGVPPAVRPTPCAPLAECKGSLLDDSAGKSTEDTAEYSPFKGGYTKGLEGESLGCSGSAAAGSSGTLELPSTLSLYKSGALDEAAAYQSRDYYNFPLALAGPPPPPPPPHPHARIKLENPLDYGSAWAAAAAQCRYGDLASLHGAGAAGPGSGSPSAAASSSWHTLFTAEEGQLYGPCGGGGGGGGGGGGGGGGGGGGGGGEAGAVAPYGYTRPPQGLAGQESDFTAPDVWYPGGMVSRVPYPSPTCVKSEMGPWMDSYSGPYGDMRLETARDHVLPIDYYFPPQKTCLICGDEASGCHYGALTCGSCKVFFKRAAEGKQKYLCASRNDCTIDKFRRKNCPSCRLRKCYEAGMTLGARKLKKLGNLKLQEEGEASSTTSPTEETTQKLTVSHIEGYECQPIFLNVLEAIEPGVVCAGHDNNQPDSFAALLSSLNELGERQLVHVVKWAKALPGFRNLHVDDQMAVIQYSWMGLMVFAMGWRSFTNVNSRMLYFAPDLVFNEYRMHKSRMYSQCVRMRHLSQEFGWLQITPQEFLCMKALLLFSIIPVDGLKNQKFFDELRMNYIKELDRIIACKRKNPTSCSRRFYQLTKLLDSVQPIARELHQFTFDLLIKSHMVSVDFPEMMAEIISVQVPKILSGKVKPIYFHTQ", "test": "ATG_AR_TRANS: Attagene TRANS-FACTORIAL HepG2 Assay for human Androgen Receptor (AR) (AID 2282973)", "conditions": "HepG2 Attagene TRANS-FACTORIAL AR reporter transcription", "how_it_was_run": "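HepG2 cells transiently transfected with AR-Gal4 chimera and GAL4-UAS reporter units; chemical exposure 24 h. Reporter mRNA quantified by RT-PCR with fluorescent labelling and capillary electrophoresis; gain-of-signal fitted against DMSO.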"}, "[2]": {"biological_target": "human Acetylcholinesterase (AChE), ACHE (gene 43) (UniProt P22303)", "sequence (P22303 whole entry, looked up)": "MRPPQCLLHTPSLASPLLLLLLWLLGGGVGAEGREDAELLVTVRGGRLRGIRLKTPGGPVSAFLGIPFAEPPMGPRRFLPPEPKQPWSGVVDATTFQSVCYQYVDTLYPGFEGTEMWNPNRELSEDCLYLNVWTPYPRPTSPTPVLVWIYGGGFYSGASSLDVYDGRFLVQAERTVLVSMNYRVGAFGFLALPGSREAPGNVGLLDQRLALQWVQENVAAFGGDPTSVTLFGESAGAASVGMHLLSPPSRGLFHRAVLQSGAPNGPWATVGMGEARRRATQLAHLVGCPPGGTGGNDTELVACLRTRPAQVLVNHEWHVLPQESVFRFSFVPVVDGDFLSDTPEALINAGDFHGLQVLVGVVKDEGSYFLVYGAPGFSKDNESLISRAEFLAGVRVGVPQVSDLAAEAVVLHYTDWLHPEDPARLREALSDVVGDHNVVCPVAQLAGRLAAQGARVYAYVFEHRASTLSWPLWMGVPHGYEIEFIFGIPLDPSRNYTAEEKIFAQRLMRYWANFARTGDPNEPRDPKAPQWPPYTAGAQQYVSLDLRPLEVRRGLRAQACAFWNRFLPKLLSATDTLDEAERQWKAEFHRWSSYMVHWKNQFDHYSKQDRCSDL", "test": "NVS_ENZ_hAChE: NovaScreen (NVS) Enzymatic Assay for human Acetylcholinesterase (AChE) (AID 2283129)", "how_it_was_run": "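Actives from a duplicate single-point screen (25 uM) were followed up in concentration series. Enzyme activity read by absorbance (colorimetric) 0.33 hour after dosing, cell-free, normalized to DMSO, with loss of signal scored.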"}, "[3]": {"biological_target": "human MET Proto-Oncogene, Receptor Tyrosine Kinase (MET), MET (gene 4233) (UniProt P08581)", "sequence (P08581 whole entry, looked up)": "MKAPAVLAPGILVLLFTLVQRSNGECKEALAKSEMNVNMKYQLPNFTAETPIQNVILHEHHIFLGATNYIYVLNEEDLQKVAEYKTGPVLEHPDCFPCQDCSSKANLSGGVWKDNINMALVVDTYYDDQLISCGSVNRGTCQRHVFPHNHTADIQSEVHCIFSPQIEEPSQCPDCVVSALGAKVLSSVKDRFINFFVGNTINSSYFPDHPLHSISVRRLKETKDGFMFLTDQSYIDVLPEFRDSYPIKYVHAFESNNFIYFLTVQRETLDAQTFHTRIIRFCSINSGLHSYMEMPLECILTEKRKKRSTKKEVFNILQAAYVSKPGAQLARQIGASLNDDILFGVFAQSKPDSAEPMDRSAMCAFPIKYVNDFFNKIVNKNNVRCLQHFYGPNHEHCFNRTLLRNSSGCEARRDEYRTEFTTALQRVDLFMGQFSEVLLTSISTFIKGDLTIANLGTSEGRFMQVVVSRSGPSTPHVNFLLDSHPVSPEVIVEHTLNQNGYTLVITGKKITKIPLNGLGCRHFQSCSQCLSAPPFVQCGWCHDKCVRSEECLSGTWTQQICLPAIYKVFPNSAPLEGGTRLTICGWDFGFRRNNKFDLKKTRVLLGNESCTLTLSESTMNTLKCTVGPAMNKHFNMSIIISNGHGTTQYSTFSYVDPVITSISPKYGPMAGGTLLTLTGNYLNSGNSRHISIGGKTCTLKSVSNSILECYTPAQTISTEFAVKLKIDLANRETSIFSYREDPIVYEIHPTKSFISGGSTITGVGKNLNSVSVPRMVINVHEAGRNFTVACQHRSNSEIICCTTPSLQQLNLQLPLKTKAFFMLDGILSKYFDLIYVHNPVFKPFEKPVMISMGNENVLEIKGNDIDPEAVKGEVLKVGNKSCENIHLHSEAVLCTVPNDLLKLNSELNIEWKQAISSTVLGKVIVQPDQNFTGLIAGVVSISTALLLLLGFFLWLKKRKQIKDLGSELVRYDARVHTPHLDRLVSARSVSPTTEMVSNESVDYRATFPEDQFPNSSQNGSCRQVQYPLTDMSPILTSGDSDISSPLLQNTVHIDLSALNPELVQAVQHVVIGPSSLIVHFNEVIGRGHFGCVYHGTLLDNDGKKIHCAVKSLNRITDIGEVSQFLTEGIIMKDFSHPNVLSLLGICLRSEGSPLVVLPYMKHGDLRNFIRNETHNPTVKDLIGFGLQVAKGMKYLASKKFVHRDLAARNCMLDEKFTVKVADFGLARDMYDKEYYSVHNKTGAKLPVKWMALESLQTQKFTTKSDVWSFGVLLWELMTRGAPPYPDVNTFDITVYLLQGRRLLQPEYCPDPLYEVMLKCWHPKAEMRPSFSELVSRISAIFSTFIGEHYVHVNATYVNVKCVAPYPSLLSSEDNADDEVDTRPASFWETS", "test": "NVS_ENZ_hMet: NovaScreen (NVS) Enzymatic Assay for human MET Proto-Oncogene, Receptor Tyrosine Kinase (MET) (AID 2283180)", "how_it_was_run": "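Hits from a 25 uM duplicate screen were retested in concentration series up to 50 uM. Enzyme activity was measured by fluorescence after electrophoretic separation of product from substrate, 1 h after compound addition, relative to DMSO.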"}, "[4]": {"biological_target": "human Matrix Metalloproteinase-1 (MMP1), MMP1 (gene 4312) (UniProt P03956)", "test": "NVS_ENZ_hMMP1: NovaScreen (NVS) Enzymatic Assay for human Matrix Metalloproteinase-1 (MMP1) (AID 2283181)", "how_it_was_run": "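Cell-free fluorescent substrate assay of human MMP1, read after 1 h. A single 25 uM duplicate screen was followed by concentration series to a maximum of 50 uM for actives meeting threshold; inhibition analysed against DMSO baseline.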"}, "[5]": {"biological_target": "rat Monoamine Oxidase, MAO-B, Peripheral (MAOBP), Maob (gene 25750) (UniProt P19643)", "sequence (P19643 whole entry, looked up)": "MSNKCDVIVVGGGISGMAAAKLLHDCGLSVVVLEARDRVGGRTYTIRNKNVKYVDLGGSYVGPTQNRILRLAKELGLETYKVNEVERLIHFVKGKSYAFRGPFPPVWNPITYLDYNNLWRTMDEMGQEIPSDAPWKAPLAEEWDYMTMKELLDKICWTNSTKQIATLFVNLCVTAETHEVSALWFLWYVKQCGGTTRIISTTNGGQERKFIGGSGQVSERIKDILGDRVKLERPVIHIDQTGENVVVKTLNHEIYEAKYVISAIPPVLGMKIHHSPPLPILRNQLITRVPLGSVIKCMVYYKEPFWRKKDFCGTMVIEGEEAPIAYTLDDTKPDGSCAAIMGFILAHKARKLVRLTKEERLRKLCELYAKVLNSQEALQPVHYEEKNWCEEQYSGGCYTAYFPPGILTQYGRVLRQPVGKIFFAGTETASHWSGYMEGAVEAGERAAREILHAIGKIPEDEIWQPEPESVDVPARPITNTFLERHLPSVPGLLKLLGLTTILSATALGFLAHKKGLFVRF", "test": "NVS_ENZ_rMAOBP: NovaScreen (NVS) Enzymatic Assay for rat Monoamine Oxidase, MAO-B, Peripheral (MAOBP) (AID 2283242)"}, "[6]": {"tested_on": "rat Monoamine Oxidase, MAO-A, Central (MAOAC), gene 29253", "test": "NVS_ENZ_rMAOAC: NovaScreen (NVS) Enzymatic Assay for rat Monoamine Oxidase, MAO-A, Central (MAOAC) (AID 2283243);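 also: potency refers to inhibition seen as signal drop below DMSO baseline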", "how_it_was_run": "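Scintillation read-out of MAO-A activity in rat brain lysate, 1.5 h post-dosing. Primary single-concentration screen: 25 uM, duplicate; actives re-tested in concentration series. DMSO = negative control/baseline.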"}, "[7]": {"biological_target": "rat Oxytocin Receptor (OXT), Oxtr (gene 25342) (UniProt P70536)", "sequence (P70536 whole entry, looked up)": "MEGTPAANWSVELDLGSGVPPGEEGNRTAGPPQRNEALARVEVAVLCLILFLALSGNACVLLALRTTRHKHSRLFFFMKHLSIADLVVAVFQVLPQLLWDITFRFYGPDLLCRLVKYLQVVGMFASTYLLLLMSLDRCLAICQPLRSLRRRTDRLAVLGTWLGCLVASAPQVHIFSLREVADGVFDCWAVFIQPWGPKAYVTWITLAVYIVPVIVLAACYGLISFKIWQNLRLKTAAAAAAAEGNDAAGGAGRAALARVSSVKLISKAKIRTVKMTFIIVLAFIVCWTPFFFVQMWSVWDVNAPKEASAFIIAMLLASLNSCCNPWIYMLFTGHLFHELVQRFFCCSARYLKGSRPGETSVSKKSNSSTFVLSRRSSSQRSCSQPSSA", "test": "NVS_GPCR_rOXT: NovaScreen (NVS) G Protein-Coupled Receptor Assay for rat Oxytocin Receptor (OXT) (AID 2283330)", "how_it_was_run": "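Binding to rat uterine membrane receptor was followed by scintillation counting of filter-trapped radioligand after 1 h. A 25 uM duplicate single-point screen preceded concentration series with a top of 50 uM. Signal loss was analysed relative to DMSO.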"}, "[8]": {"biological_target": "Bile acid receptor (Homo sapiens) (UniProt Q96RI1)", "sequence (Q96RI1 whole entry, looked up)": "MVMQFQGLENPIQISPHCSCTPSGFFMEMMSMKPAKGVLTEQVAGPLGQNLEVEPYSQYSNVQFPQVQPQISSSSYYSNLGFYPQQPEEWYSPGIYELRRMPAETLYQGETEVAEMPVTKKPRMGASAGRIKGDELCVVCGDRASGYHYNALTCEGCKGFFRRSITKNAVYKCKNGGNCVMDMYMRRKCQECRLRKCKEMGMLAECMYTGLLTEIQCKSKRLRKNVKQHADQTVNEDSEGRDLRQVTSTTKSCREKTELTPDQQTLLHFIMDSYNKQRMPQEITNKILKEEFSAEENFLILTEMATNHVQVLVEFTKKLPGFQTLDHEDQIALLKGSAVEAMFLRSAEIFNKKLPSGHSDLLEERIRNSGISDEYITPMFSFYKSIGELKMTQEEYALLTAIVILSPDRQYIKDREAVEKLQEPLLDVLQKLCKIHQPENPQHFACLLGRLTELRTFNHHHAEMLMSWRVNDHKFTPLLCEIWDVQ", "test": "NVS_NR_hFXR_Agonist: NovaScreen (NVS) Nuclear Receptor Binding Assay for human Farnesoid X Receptor Agonism (FXR) (AID 2283347)", "how_it_was_run": "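Agonist-mode FXR assay read by time-resolved FRET 1 h after compound addition, using isolated human receptor protein without cells. Duplicate 25 uM single-point primary screen, concentration series for confirmed actives; DMSO as baseline.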"}, "[9]": {"biological_target": "human AMP-activated Protein Kinase, alpha 1 (AMPKa1), PRKAA1 (gene 5562) (UniProt Q13131)", "test": "NVS_ENZ_hAMPKa1: NovaScreen (NVS) Enzymatic Assay for human AMP-activated Protein Kinase, alpha 1 (AMPKa1) (AID 2283130)", "how_it_was_run": "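Compounds were screened in duplicate at 25 uM, and those reaching ~30% inhibition were titrated up to 50 uM. The enzyme was recombinant human AMPKα1, and kinase turnover was read by fluorescence/mobility shift 1 h post-dosing as loss of signal versus DMSO.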"}, "[10]": {"biological_target": "human Aurora Kinase A - serine/threonine-protein Kinase 6 (AurA), AURKA (gene 6790) (UniProt O14965)", "test": "NVS_ENZ_hAurA: NovaScreen (NVS) Enzymatic Assay for human Aurora Kinase A - serine/threonine-protein Kinase 6 (AurA) (AID 2283142)", "how_it_was_run": "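Recombinant human AurA activity read by fluorescence after mobility-shift separation of product from substrate; 1 hour incubation. Chemicals first run in duplicate at 25 uM, then concentration series to 50 uM if over threshold; fitted relative to DMSO.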"}, "[11]": {"biological_target": "human Ephrin type-B Receptor 2 (EphB2), EPHB2 (gene 2048) (UniProt P29323)", "test": "NVS_ENZ_hEphB2: NovaScreen (NVS) Enzymatic Assay for human Ephrin type-B Receptor 2 (EphB2) (AID 2283156)", "how_it_was_run": "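Compounds were first tested in duplicate at 25 uM, with hits rerun singly in concentration series up to 50 uM. Enzyme activity on fluorescent substrate was read at 1 h by mobility-shift separation, scored as signal loss relative to DMSO.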"}, "[12]": {"biological_target": "human NIMA (Never In Mitosis Gene A)-Related Kinase 2 (NEK2), NEK2 (gene 4751) (UniProt P51955)", "test": "NVS_ENZ_hNEK2: NovaScreen (NVS) Enzymatic Assay for human NIMA (Never In Mitosis Gene A)-Related Kinase 2 (NEK2) (AID 2283188)", "how_it_was_run": "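Compounds were first screened in duplicate at 25 uM, with actives followed up in concentration series. Recombinant NEK2 activity, cell-free, was read 1 h after dosing by fluorescence intensity after mobility-shift separation. Signal loss was scored against DMSO.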"}, "[13]": {"biological_target": "human p21 Activated Kinase 4 (PAK4), PAK4 (gene 10298) (UniProt O96013)", "test": "NVS_ENZ_hPAK4: NovaScreen (NVS) Enzymatic Assay for human p21 Activated Kinase 4 (PAK4) (AID 2283189)", "how_it_was_run": "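Extracted PAK4 enzyme activity read by fluorescence with mobility-shift separation 1 h after chemical addition. Duplicate single-concentration screen at 25 uM, DMSO as negative control.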"}, "[14]": {"biological_target": "human Protein Tyrosine Phosphatase Non-receptor Type 2 (PTPN2), PTPN2 (gene 5771) (UniProt P17706)", "test": "NVS_ENZ_hPTPN2: NovaScreen (NVS) Enzymatic Assay for human Protein Tyrosine Phosphatase Non-receptor Type 2 (PTPN2) (AID 2283207)", "how_it_was_run": "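Activity measured as fluorescence after mobility-shift separation of substrate and product, 1 h after compound. Duplicate single-point 25 uM primary testing, concentration series for actives; inhibition scored as signal loss relative to DMSO baseline.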"}, "[15]": {"biological_target": "Norway rat Vesicular Monoamine Transporter (VMAT2), neurotransmitter transporter, Slc18a2 (gene 25549) (UniProt Q01827)", "sequence (Q01827 whole entry, looked up)": "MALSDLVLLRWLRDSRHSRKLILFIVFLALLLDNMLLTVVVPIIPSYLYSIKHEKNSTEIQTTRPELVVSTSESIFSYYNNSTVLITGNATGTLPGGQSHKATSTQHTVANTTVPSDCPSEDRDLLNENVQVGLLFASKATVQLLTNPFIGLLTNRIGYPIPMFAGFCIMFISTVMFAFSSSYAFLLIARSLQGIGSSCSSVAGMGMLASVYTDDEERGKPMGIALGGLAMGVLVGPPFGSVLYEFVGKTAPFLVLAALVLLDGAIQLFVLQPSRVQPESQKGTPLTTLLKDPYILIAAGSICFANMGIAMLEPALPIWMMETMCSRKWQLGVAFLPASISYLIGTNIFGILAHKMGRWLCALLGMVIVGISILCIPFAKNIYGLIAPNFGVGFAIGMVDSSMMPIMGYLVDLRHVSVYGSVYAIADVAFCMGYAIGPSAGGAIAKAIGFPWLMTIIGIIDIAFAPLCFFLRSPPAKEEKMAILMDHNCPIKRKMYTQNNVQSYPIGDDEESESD", "test": "NVS_TR_rVMAT2: NovaScreen (NVS) Transporter Assay for Norway rat Vesicular Monoamine Transporter (VMAT2), neurotransmitter transporter (AID 2283376);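 also: actives lower the bound radioligand signal below the DMSO level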", "how_it_was_run": "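Filter-based scintillation counting of radioligand bound to rat forebrain-derived VMAT2 protein, cell-free, 1 h post-dose. Signal loss relative to DMSO control scored; single-concentration duplicate screen (25 uM) followed by concentration-response testing of actives.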"}, "[16]": {"biological_target": "human Ephrin type-A Receptor 2 (EphA2), EPHA2 (gene 1969) (UniProt P29317)", "test": "NVS_ENZ_hEphA2: NovaScreen (NVS) Enzymatic Assay for human Ephrin type-A Receptor 2 (EphA2) (AID 2283155)", "how_it_was_run": "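Enzyme activity of recombinant EphA2 read by fluorescence after mobility-shift separation, 1 h after dosing. Chemicals first tested at 25 uM (duplicate); those passing threshold run as concentration series, top 50 uM, single replicate, relative to DMSO.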"}},
  "note": "Results filed as inconclusive are left out. Calls of active or inactive are those of the source. The calls were made as follows: active = hit-call score of the fitted dose curve at least 0.9, where 1 is the maximum; inconclusive = response in the unintended direction; inactive = score below 0.9.",
  "data": [
    {"smiles": "CCN(Cc1cccnc1)C(=O)c1cccc(Cl)c1[C@]1(C)C(=O)N(Cc2ccc(OC)cc2OC)c2ccc(Cl)cc21", "values": [
      {"measurement": "outcome", "setting": "[1]", "result": "inactive"},
      {"measurement": "outcome", "setting": "[2]", "result": "inactive"},
      {"measurement": "outcome", "setting": "[3]", "result": "inactive"},
      {"measurement": "AC50", "setting": "[4]", "result": "9.73 µM (active)"},
      {"measurement": "outcome", "setting": "[5]", "result": "inactive"},
      {"measurement": "AC50", "setting": "[6]", "result": "2.51 µM (active)"},
      {"measurement": "AC50", "setting": "[7]", "result": "0.0728 µM (active)"},
      {"measurement": "AC50", "setting": "[8]", "result": "15.1 µM (active)"}
    ]},
    {"smiles": "COc1cc(C(=O)NC2CCN(C)CC2)ccc1Nc1ncc2c(n1)N(C1CCCC1)CC(F)(F)C(=O)N2C", "values": [
      {"measurement": "outcome", "setting": "[1]", "result": "inactive"},
      {"measurement": "AC50", "setting": "[2]", "result": "23.4 µM (active)"},
      {"measurement": "outcome", "setting": "[9]", "result": "inactive"},
      {"measurement": "outcome", "setting": "[10]", "result": "inactive"},
      {"measurement": "outcome", "setting": "[11]", "result": "inactive"},
      {"measurement": "outcome", "setting": "[3]", "result": "inactive"},
      {"measurement": "outcome", "setting": "[12]", "result": "inactive"},
      {"measurement": "outcome", "setting": "[13]", "result": "inactive"},
      {"measurement": "AC50", "setting": "[14]", "result": "6.13 µM (active)"},
      {"measurement": "outcome", "setting": "[5]", "result": "inactive"},
      {"measurement": "AC50", "setting": "[15]", "result": "3.01 µM (active)"}
    ]},
    {"smiles": "CCCOc1sc(C(=O)N2CCC(c3cc(CN)ccc3F)CC2)c(C)c1Br", "values": [
      {"measurement": "outcome", "setting": "[1]", "result": "inactive"},
      {"measurement": "outcome", "setting": "[2]", "result": "inactive"},
      {"measurement": "outcome", "setting": "[16]", "result": "inactive"},
      {"measurement": "AC50", "setting": "[6]", "result": "0.439 µM (active)"},
      {"measurement": "AC50", "setting": "[7]", "result": "23.2 µM (active)"},
      {"measurement": "AC50", "setting": "[15]", "result": "2.89 µM (active)"}
    ]}
  ]
}
